In the library only some 11% were active in any assay of this set; here they are far more common.
3T3 cytotox: kills NIH 3T3 cells | NIH 3T3 viability, CellTiter-Glo ATP luminescence, 48-72 h | Potency, µM (top dose mostly 96.7 µM), most hits filed as inhibitors | 94,000 tested, 4.3% active | AID 1345082; further: nearly all actives have a fitted effect of over 55% in size
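ATP-dependent luminescence (CellTiter-Glo) served as the viability signal for NIH 3T3 cells treated with compound for 48 or 72 hr at 37 °C.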
FLuc inh: inhibitors of firefly (Photinus pyralis) luciferase | 76,000 tested, 2.5% active | purified P. pyralis luciferase, luminescence, biochemical | Potency, µM (highest dose often 115 µM), usual class: inhibitors | AID 1347043; further: nearly all actives have a fitted effect of over 65% in size
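Purified 10nM P. pyralis luciferase with 10uM D-luciferin and 10uM ATP in 50mM Tris acetate pH 7.5, 10mM Mg acetate, 0.01% Tween-20, 0.05% BSA. qHTS titration; luminescence read by CCD imager.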
NPR1 antag: blocks ANP-stimulated signaling of human Npr1 receptor; HEK293 hNpr1 GloSensor cGMP, ANP-stimulated luminescence; P16066; 76,000 tested, 1.6% active; Potency, µM (titrated, usually from 46.3 µM), most hits filed as inhibitors; calls by dose curve; further: nearly all actives have a fitted effect of over 60% in size
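Compound pre-incubated 30 min at room temperature on GloSensor-loaded HEK293 cells stably carrying hNpr1 and the pGS-40F cGMP biosensor. Stimulation uses hNppA at 0.1 nM final; luminescence is taken at baseline and 20 min post-agonist.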
HEK cytotox: HEK 293 cell cytotoxicity; Potency, µM (titrated, usually from 115 µM), actives largely listed as inhibitors; AID 1345083; HEK 293 viability, ATP luminescence (CellTiter-Glo), 48-72 h; 94,000 tested, 6.6% active; further: nearly all actives have a fitted effect of over 60% in size
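Luminescence from cellular ATP, measured with CellTiter-Glo, indicates HEK 293 viability. Cells plated at 250 cells/well are treated with compound for 48 or 72 hr at 37 degree Celsius before reagent addition.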
Each line names hits and unclear results; the compound was inactive in the other large screens. Unless noted, the call rests on the fitted dose curve; in most records, active means well fitted curve in the direction sought with a large enough effect; inconclusive means small, poorly fitted or top-dose-only effect, or another doubt; inactive means no such curve, though single readings can be large; an effect the other way counts as inactive or inconclusive.

Cn1nc(C2CCCCC2)cc1[C@H]1CN2CC[C@H]1C[C@@H]2CNC(=O)c1ccc2c(c1)OCO2	3T3 cytotox inconclusive, HEK cytotox inconclusive
COc1cc2c(cc1OCC1CCCC1)N([S+](=O)([O-])c1cccc(C(F)(F)F)c1)CC21CCN(CC(=O)O)CC1	3T3 cytotox 39.8µM, HEK cytotox 44.7µM
CN(Cc1ccccc1)C[C@H]1CN2CC[C@H]1C[C@@H]2CNC(=O)c1ccccc1	3T3 cytotox inconclusive, HEK cytotox inconclusive
Cc1ncc2c(n1)C[C@@H]1CC[C@H]2N1C(=O)NCCc1ccccc1	none (no result: FLuc inh, NPR1 antag)
CCCS(=O)(=O)N1C[C@@H]2C[C@H](C1)c1c(-c3ccc(Cl)cc3)ccc(=O)n1C2	none
Cn1nc(C2CCCCC2)cc1[C@H]1CN2CC[C@H]1C[C@@H]2CNC(=O)Nc1ccccc1	3T3 cytotox 28.2µM, HEK cytotox 31.6µM
Cc1cc(C(F)(F)F)nn1CC(=O)N1[C@H]2CC[C@@H]1c1cnc(-c3ccc(F)cc3)nc1C2	none
O=C1CC2CCN(CC3CCNC3)CC2CCN1 (stereo not given)	none (no result: FLuc inh, NPR1 antag)
Cc1ccc(C(=O)NC[C@H]2C[C@@H]3CCN2C[C@@H]3c2cc(C3CCCCC3)nn2C)cc1	3T3 cytotox 35.5µM, HEK cytotox inconclusive
Cc1cccc(OCC(=O)N2CCC3(CC2)c2nccn2-c2ccccc2CN3C)c1	none
COc1ccc(OC)c(S(=O)(=O)NC[C@H]2C[C@@H]3CCN2C[C@@H]3c2cc(-c3cccs3)nn2C)c1	3T3 cytotox 79.4µM, HEK cytotox inconclusive
COc1ccc2c(c1)C1(CCN(S(=O)(=O)c3cccc(F)c3)C1)C(=O)N2C (stereo not given)	HEK cytotox 44.7µM
CN1CCN(C(=O)Cc2c[nH]c3ncc(-c4ccccc4Oc4ccccc4)cc23)CC1	3T3 cytotox inconclusive, NPR1 antag inconclusive, HEK cytotox 79.4µM
O=C1NC2(CCN(Cc3cccnc3)C2)Oc2ccccc21 (stereo not given)	none
N#Cc1cccc(NC(=O)NC[C@H]2C[C@@H]3CCN2C[C@@H]3CN2CCN(c3ccccc3)CC2)c1	3T3 cytotox 22.4µM, HEK cytotox inconclusive
COc1ccc(NC(=O)NC[C@H]2C[C@@H]3CCN2C[C@@H]3CN2CCN(c3ncccn3)CC2)cc1	none
Cn1nc(C2CCCCC2)cc1[C@H]1CN2CC[C@H]1C[C@@H]2CNC(=O)Nc1cccc(C#N)c1	3T3 cytotox inconclusive, HEK cytotox inconclusive
Cn1nc(C2CCCCC2)cc1[C@H]1CN2CC[C@H]1C[C@@H]2CNC(=O)NCc1ccccc1	3T3 cytotox inconclusive, HEK cytotox 79.4µM
CC(=O)c1ccc(NC(=O)NC[C@H]2C[C@@H]3CCN2C[C@@H]3CN(C)Cc2ccccc2)cc1	3T3 cytotox 89.1µM, HEK cytotox 100µM
Cc1ccc(C(=O)N2CCC3(CC2)c2nccn2-c2ccccc2CN3CC(C)C)cc1F	3T3 cytotox 35.5µM, HEK cytotox 35.5µM
C#CCN(C)C[C@H]1CN2CC[C@H]1C[C@@H]2CNC(=O)Nc1ccc(C(C)=O)cc1	none
CCC1(N2CCN(C(=O)Cc3c[nH]c4ccccc34)CC2)CCN(S(C)(=O)=O)C1 (stereo not given)	none
COc1ccccc1N1CCN(C(=O)[C@H]2CN3CCC2C[C@@H]3Cn2cc(C(C)(C)O)nn2)CC1 (stereo not given in full)	none
COc1cc2c(cc1OCC1CCCC1)N([S+](=O)([O-])c1ccc(Oc3ccccc3)cc1)CC21CCN(CC(=O)O)CC1	3T3 cytotox inconclusive, HEK cytotox inconclusive
CN1CCN(C(=O)Cc2c[nH]c3ncc(-c4cccc(OC(F)(F)F)c4)cc23)CC1	3T3 cytotox 79.4µM, HEK cytotox inconclusive
O=C(NC[C@H]1C[C@@H]2CCN1C[C@@H]2CN1CCN(c2ccc(F)cc2)CC1)Nc1cccc(F)c1	3T3 cytotox 22.4µM, HEK cytotox 28.2µM
COc1ccc(-c2cnc3[nH]cc(CC(=O)N4CCN(C)CC4)c3c2)cc1OC	3T3 cytotox inconclusive
Cc1ccc(C(=O)NC[C@H]2C[C@@H]3CCN2C[C@@H]3c2cc(-c3cccs3)nn2C)cc1	3T3 cytotox 112µM, HEK cytotox inconclusive
COc1cccc(-c2cnc3[nH]cc(CC(=O)N4CCN(C)CC4)c3c2)c1	3T3 cytotox inconclusive, FLuc inh 20µM, HEK cytotox inconclusive
CC(C)CN1Cc2ccccc2-n2ccnc2C12CCN(C(=O)C(C)C)CC2	HEK cytotox inconclusive
CN(Cc1ccccc1)C[C@H]1CN2CC[C@H]1C[C@@H]2CNC(=O)Nc1ccccc1	3T3 cytotox 100µM, HEK cytotox 100µM
